Compound activity as filed in PubChem.
An excerpt weighted towards active compounds, which were near 2% of everything screened.
IDH1 R132H inh: inhibitors of human mutant IDH1 R132H. O75874. IDH1-R132H enzyme, NADPH consumption, diaphorase/resazurin fluorescence. Potency, µM (titrated, usually from 76.6 µM), inactives show top-dose activity change, negative = inhibition, actives largely listed as inhibitors. actives 0.093% (n = 390,000). AID 602179; further: potency means the concentration at half of the fitted maximal effect; on the % scale 0 is the no-effect control and ±100 the full control effect; nearly all actives have a fitted effect of over 65% in size
Target sequence (O75874 whole entry R132H, stated change not applied): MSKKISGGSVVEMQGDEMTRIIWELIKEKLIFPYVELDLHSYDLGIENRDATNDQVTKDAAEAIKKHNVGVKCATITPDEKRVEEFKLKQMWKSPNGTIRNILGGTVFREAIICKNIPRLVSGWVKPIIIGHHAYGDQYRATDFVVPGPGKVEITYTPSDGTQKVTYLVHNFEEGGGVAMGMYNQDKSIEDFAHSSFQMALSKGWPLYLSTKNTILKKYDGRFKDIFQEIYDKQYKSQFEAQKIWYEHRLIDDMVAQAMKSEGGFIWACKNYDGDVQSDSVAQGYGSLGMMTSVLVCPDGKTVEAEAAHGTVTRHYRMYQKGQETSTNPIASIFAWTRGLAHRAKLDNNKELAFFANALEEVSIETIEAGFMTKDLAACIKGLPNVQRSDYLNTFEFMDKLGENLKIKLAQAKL
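IDH1-R132H (0.5 ug/mL) preincubated 30 min with compound, then NADPH (0.016 mM) and alpha-KG (2 mM) added; 80 min at RT, pH 7.5. Remaining NADPH coupled via diaphorase/resazurin to fluorescence (540/590 nm); concentration-response curves normalized to no-enzyme control.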
TDP43 rescue: TDP-43 toxicity inhibition in yeast. TDP-43 expressing yeast growth rescue, BacTiter-Glo, 24 h. Potency, µM (top dose mostly 46.1 µM), without a hit: at the top dose growth rescue (activation), hits mostly activators. actives 1.8% (n = 410,000). AID 652104; further: potency means the concentration at half of the fitted maximal effect; % of control where 0% means no effect; nearly all actives have a fitted effect of over 50% in size
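Yeast expressing TDP-43 (pregrown in raffinose, seeded at OD600=0.02 in galactose medium) exposed to compounds 24 hr at 30 deg C. Growth read by BacTiter-Glo luminescence; rescue of toxicity appears as increased signal.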
aSyn yeast inh: rescues yeast growth from alpha-synuclein toxicity | Yeast expressing alpha-synuclein, growth rescue, BacTiter-Glo, 24 h | Potency, µM (titrated, usually from 46.1 µM), inactives show at the top dose growth rescue (activation), hits mostly activators | actives 0.14% (n = 370,000) | AID 652106; further: potency means the concentration at half of the fitted maximal effect; % of control where 0% means no effect; nearly all actives have a fitted effect of over 65% in size
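Rescue of yeast growth: cells expressing toxic alpha-synuclein, induced in galactose at OD600 0.02, incubated with compound 24 h at 30 C. ATP luminescence quantified growth; inhibitors of toxicity appear as activators.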
FUS suppressor: FUS proteinopathy suppression in yeast | Potency, µM (highest dose often 76.6 µM), hits mostly activators | S. cerevisiae FUS-expressing, growth rescue, OD600, 24 h | actives 0.24% (n = 390,000) | AID 1347120;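 further: potency means the concentration at half of the fitted maximal effect; plate controls were DMSO vehicle for no effect and reference control for full effect; nearly all actives have a fitted effect of over 55% in size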
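Galactose (2%) drives FUS expression in yeast precultured in raffinose; seeding density OD 0.005. Test compounds incubated 24hr at 30C and 99% humidity before absorbance at 600 nm was measured.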
Abeta rescue: restores growth of yeast expressing A-beta42 peptide; yeast expressing A-beta42, growth rescue, OD600, 48 h; response scale: 0% DMSO, 100% iron-clioquinol control; Potency, µM (series often up to 46.1 µM), actives largely listed as activators; actives 0.063% (n = 410,000); AID 1347071; further: potency means the concentration at half of the fitted maximal effect; nearly all actives have a fitted effect of over 55% in size
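Yeast growth medium received pinned compounds, then yeast cells expressing toxic A-beta were added; plates incubated at 30 C for 48 hr. Growth read as absorbance at 600 nm, normalized to DMSO and equimolar FeCl3 plus clioquinol controls.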
LDHA inh: LDHA (human) enzyme inhibition | P00338 | purified LDHA, NADH/diaphorase-resazurin fluorescence; stronger effect = lower value | activity change, % (values are at about 110 or 230 µM) | AID 1347041 | actives 0.15% (n = 480,000); in the data active means activity change below about -30%; inconclusive means mostly about -25% to -30%;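 further: plate controls were DMSO wells for no effect and wells without enzyme for full effect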
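LDH5 2 nM; NADH 0.06 mM, pyruvate 0.2 mM; 200 mM Tris pH 7.4, EDTA, Tween-20; 5 min RT. Detection: diaphorase 0.133 mg/mL + resazurin 37 µM, fluorescence ex540/em590 at 0 and 20 min; normalized to enzyme-free and DMSO wells.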
* = called active by the depositor; i = inactive; ? = inconclusive; . = no result shown; ! = not active in a repeat; [ ] = another dose, or the depositor's remark. Unless noted, the call rests on the fitted dose curve; in most records, active means well fitted curve in the direction sought with a large enough effect; inconclusive means small, poorly fitted or top-dose-only effect, or another doubt; inactive means no such curve, though single readings can be large; an effect the other way counts as inactive or inconclusive.

SMILES	IDH1 R132H inh	TDP43 rescue	aSyn yeast inh	FUS suppressor	Abeta rescue	LDHA inh
O=C(NC1CCCCC1)C(c1ccco1)N(C(=O)c1csnn1)c1ccccc1 (stereo not given)	-4%	-12%	0%	i	i	-3
COc1ccc2nc(-c3ccc4c(c3)OCO4)cc(C(=O)NCCN3CCOCC3)c2c1	.	.	.	.	.	23
COc1cc2sc(-c3ccccc3OC)c(-c3ccc(O)cc3)c2cc1OC	-7%	16µM*	-1%	i	i	0
CCc1cc(C(c2ccc(OC)cc2)N2CCOCC2)c(NC(=O)c2ccco2)s1 (stereo not given)	.	.	.	.	.	3
CN(C(=O)c1ccc(-c2nn(C)c(=O)c3ccccc23)cc1)c1ccccc1	-3%	14µM*	.	i	i	-3
Cc1cc(N/N=C/c2ccc(O)c(C)c2O)nc(-c2ccccc2O)n1	-5%	10µM*	-9%	i	i	1
NC(=S)NN=C1CSSC1	9%	20µM*	2.8µM*	i	?	2
Fc1ccc(/C=N/Nc2cc(C(F)(F)F)ccc2Cl)c(F)c1	.	.	.	.	.	6
Cc1ccnc(Nc2nc(-c3ccc(O)cc3O)cs2)c1	2%	16µM*	10%	i	i	4
Cc1ccc(C(=O)c2cn(CC(=O)NCc3ccccc3)c3nc(C)ccc3c2=O)cc1	-11%	5%	.	i	i	1
COc1cccc(-c2nnc(NC(=O)c3cccc(F)c3)o2)c1	10%	?	13%	i	i	2
Cc1[nH]c2ccccc2c1C(=O)C(=O)N1CCN(C2CC2)CC1	.	.	.	.	.	-3
COc1ccccc1/C=C1/C(=O)N(c2cc(C)cc(C)c2)C(c2cccc([N+](=O)[O-])c2)S1(=O)=O (stereo not given)	1%	11µM*	-14%	i	i	-2
O=C(Nc1nnc(-c2cccs2)o1)c1cccc(F)c1	2%	13µM*	29%	i	11µM*	1
CCOc1cccc(CNCC2CCCO2)c1 (stereo not given)	.	.	.	.	.	2
CCNC(=S)Nc1ccc2c(c1)oc1ccccc12	5%	?	-14%	i	10µM*	-2
COc1ccc([C@H]2CC(=O)C=C(c3ccc(Cl)cc3C)C2)cc1	4%	18µM*	-1%	?	i	2
O=C1COc2ccccc2N1Cc1c(F)cccc1Cl	12%	11µM*	4%	i	i	0
COc1ccc(NC(C)(C)c2nnnn2-c2c(C)cccc2C)cc1	-1%	13µM*	11%	i	i	-4
COc1ccccc1C(=O)NNC1=C(C(=O)C(F)(F)F)CCC1	1%	-10%	3.5µM*	i	?	-2
O=C(CS(=O)(=O)c1ccc(N2CCCC2=O)cc1)N1CCOCC1	.	.	.	.	.	8
CN(C)CCCNc1ncnc2c1c(-c1ccccc1)cn2-c1ccccc1	3%	1%	9%	i	i	-1
COc1ccc(-c2nc3c4ccccc4ccn3c2Cc2ccc(C)cc2)cc1OC	.	10µM*	22%	i	i	-9
CCS(=O)(=O)N(Cc1ccc(Cl)c(Cl)c1)c1c(C)n(C)n(-c2ccccc2)c1=O	.	.	.	.	.	6
CCOc1ccc(NC(=O)c2nc(S(=O)(=O)Cc3ccccc3F)ncc2Cl)cc1	-20%	?	11µM*!	i	i	-15
SMILES	IDH1 R132H inh	TDP43 rescue	aSyn yeast inh	FUS suppressor	Abeta rescue	LDHA inh
Cc1ccc(OCc2ccccc2C(=O)O)cc1	.	.	.	.	.	-3
CCN(CC)S(=O)(=O)c1ccc(NS(=O)(=O)c2ccccc2C#N)cc1	.	.	.	.	.	13
COc1ccc(-c2cc(-c3nc(-c4ccccc4F)no3)[nH]n2)c(OC)c1	.	.	.	.	.	-6
S=C(NCc1ccccc1)NCc1cccc(Cl)c1	18%	29%	3%	i	14µM*	0
N=C1SCC(=O)N1c1ncc(Cc2cccc(Cl)c2)s1	-1%	8.9µM*	22%	i	i	-5
Cc1cccc(Nc2nnc(SCC3CCCCO3)s2)c1 (stereo not given)	4%	?	-10%	i	i	-2
Cc1cc(C(=O)OCC(=O)Nc2ccccc2C)c2ccccc2n1	.	.	.	.	.	3
Cc1cc(N2CCCCC2)n2ncc(-c3ccc(Cl)cc3)c2n1	11%	14µM*	-8%	11µM*	i	3
Cc1ccc(-c2csc(Nc3ccc(O)c(C(=O)O)c3)n2)cc1	.	.	.	.	.	-1
CN(/C=C/C(=O)/C=C/N(C)c1ccccc1)c1ccccc1	.	.	.	.	.	3
COc1cccc(-c2nnc(-c3ccc(C)o3)o2)c1	5%	21%	-8%	i	i	9
COc1ccc(/C=C/C(=O)c2cc(F)ccc2OC(=O)c2ccccc2)cc1OC	-1%	13µM*	14%	i	i	-3
Oc1ccc(C23CC4CC(CC(C4)C2)C3)cc1O	9%	6.3µM*	2.8µM*	i	?	6
C[C@H](CO)N1C[C@H](C)[C@@H](CN(C)S(=O)(=O)c2cccs2)Oc2c(NC(=O)NC3CCCCC3)cccc2C1=O	6%	5%	-2%	14µM*	i	-1
COc1ccc(-c2nc3ccccc3c(=O)n2O)cc1	0%	-45%	32µM*	i	i	4
CCc1ccc2[nH]c(C)c(CC(=O)NCc3ccc(C)o3)c2c1	.	.	.	.	.	5
CCc1ccc(S(=O)(=O)NCCc2csc(-c3cccnc3)n2)s1	0%	13µM*	-26%	i	?	-1
CCOc1ccc(NC(=O)CC2C(=O)N(c3cccc(C)c3)C(=O)N2CCC2=CCCCC2)cc1 (stereo not given)	0%	-24%	.	35µM*	i	8
O=C(O)CN1C(=O)/C(=C/C=C/c2ccccc2)SC1=S	-2%	12%	12%	i	i	-6
Cc1ccc2[nH]cc(C(C(=O)O)N3CCN(C(c4ccccc4)c4ccccc4)CC3)c2c1 (stereo not given)	.	.	.	.	.	0
O=C(NCc1ccccc1)c1ccc2oc(=O)n(Cc3ccccc3)c2c1	14%	22µM*	.	i	i	-4
O=C(Cc1c[nH]c2ccccc12)NCC1(N2CCCCC2)CCCCC1	.	.	.	.	.	-5
Cc1cccc(N2CCN(C(=O)c3noc4c3CCCCC4)CC2)c1C	-7%	16µM*	.	i	i	-2
NC(=S)N/N=C/c1ccc(Br)o1	-1%	17%	-9%	i	i	1
CC1Oc2ccccc2C(=O)N(CC(=O)c2ccc3c(c2)OCCO3)C1=O (stereo not given)	-9%	18µM*	25%	i	i	-5
Cc1cccc(Nc2ncccc2C(=O)NCc2cccs2)c1C	4%	7.9µM*	-7%	i	i	4
CCN(CC)c1ccc(/C=N/n2c(=S)[nH]nc(C)c2=O)cc1	-1%	3%	-2%	i	i	-31*
CCN(CC)C(=O)C1CCCc2c1[nH]c1ccc(Cl)cc21 (stereo not given)	-3%	14µM*	-7%	i	i	7
